Test results published in PubChem BioAssay.
Results filed as inconclusive are left out. For some of these results: Measured potencies and affinities stand elsewhere. Calls of active or inactive are those of the source.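 Rule for the calls, unless noted: active = luciferase signal above three times the same-plate solvent-only control wells; inactive = the rest.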

How the values were obtained:
[1] = liver-stage malaria parasite growth inhibition, primary screen, cell-based, HepG2, luciferase luminescence, HepG2 viability (AID 624349; in the data active = parasite load remaining mostly below about 12%, no sharp cut-off; inactive = mostly above about 10%;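 note: 100% = mean of DMSO negative control wells on the same plate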); details: P. berghei liver stage in HepG2, luciferase luminescence, concentration not given here; parasite load remaining: stronger effect = lower value; viability: measured here: HepG2 viability without parasites
[2] = target: Mitogen-activated protein kinase 7 (Homo sapiens) (UniProt Q13164); experiment: ERK5 transactivation activators in reporter cells, primary screen, cell-based, HTS (AID 1508626); details: HeLa Gal4-ERK5 transactivation, 18 h, at 5 µM, stronger effect = higher value;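 note: luciferase driven by Gal4-ERK5 fusion binding five Gal4 sites before minimal TATA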
Chain of Mitogen-activated protein kinase 7 (Homo sapiens) (Q13164 whole entry, looked up, the tested form may be a part): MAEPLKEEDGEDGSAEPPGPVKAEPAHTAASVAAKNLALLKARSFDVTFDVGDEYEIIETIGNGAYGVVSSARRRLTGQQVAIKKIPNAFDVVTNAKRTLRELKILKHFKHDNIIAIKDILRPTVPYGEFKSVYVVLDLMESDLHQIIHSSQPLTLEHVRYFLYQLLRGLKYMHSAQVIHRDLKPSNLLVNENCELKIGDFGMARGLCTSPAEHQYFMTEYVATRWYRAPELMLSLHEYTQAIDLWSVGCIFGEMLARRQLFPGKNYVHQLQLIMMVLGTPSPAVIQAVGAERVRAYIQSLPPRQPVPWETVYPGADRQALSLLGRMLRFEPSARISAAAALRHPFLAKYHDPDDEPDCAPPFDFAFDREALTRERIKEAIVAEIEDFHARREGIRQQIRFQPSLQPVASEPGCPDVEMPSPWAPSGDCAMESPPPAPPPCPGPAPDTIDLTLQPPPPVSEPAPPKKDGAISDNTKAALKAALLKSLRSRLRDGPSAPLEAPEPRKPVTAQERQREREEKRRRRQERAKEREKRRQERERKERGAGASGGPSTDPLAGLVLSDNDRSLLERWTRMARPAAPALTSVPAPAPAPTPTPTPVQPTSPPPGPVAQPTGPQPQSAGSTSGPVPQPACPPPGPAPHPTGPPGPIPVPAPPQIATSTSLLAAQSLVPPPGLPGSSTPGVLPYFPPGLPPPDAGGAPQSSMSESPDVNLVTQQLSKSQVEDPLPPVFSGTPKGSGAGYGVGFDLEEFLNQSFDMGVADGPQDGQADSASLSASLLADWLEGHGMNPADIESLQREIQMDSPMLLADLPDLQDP

[3] = polyglutamine-triggered caspase-3 activation inhibitors, cell-based (AID 1583); details: polyglutamine-induced caspase-3 activation, cell assay; stronger effect = higher value;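 tested at 10 µM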
[4] = suppressors of polyQ aggregation in yeast, 75Q-TubU reporter (AID 1593); details: Yeast 75Q polyglutamine aggregation reporter
[5] = rescue of polyQ-huntingtin neuronal dysfunction in worms, whole organism, C. elegans mechanosensory neurons, N-terminal huntingtin (AID 1599); details: touch response, stronger effect = higher value
[6] = inhibitors of mitochondrial cytochrome c release, biochemical, purified mitochondria (AID 1603); details: stronger effect = lower value;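 note: mouse liver mitochondria challenged with calcium chloride; signal normalized to the plate average as 100%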
[7] = inhibitors of polyQ protein aggregation (AID 1604); details: polyglutamine-induced protein aggregation inhibition assay; stronger effect = higher value; tested at 2.5 µM
[8] = enhancers of glutamate uptake in motor neurons, MN-1 cell line (AID 1612); details: MN-1 motor neuron cells, stronger effect = higher value;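 note: tested at 1 µM final; 0% = mean of DMSO vehicle wells on each plate; positive means more glutamate uptake than control and negative means less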
[9] = reducers of polyQ inclusions in PC12 cells, cell-based, NGF-treated PC12, GFPQ80 (AID 1614); details: PC12 NGF-treated GFP-polyQ80 inclusion reduction;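 note: lower means fewer inclusions and 0 means no inclusions at all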
[10] = suppressors of polyglutamine aggregation in yeast, 75Q-TubH (AID 1616); details: S. cerevisiae 75Q-TubH polyglutamine aggregation suppression; stronger effect = higher value
[11] = protection against mutant huntingtin cytotoxicity, PC12 cells, LDH release (AID 1610); details: PC12 mutant huntingtin toxicity, final LDH at 4 uM, stronger effect = lower value
[12] = protection of motor neurons from glutamate death, cell-based, TUNEL DNA degradation staining, MNGlu (AID 1594; call rule not given here); details: glutamate-induced death, at 1 µM, stronger effect = higher value

| Compound | parasite load remaining [1] | viability [1] [%] | luciferase signal [2] | inhibition [3] [%] | score [4] | rescue above control [5] | cytochrome c release ratio [6] | inhibition of aggregation [7] [%] | glutamate uptake change [8] [%] | inclusion score [9] | aggregation suppression score [10] | normalised LDH release [11] | protection [12] |
| --- | --- | --- | --- | --- | --- | --- | --- | --- | --- | --- | --- | --- | --- |
| CC[C@H]1C(=O)OC[C@@H]1Cc1cncn1C | 76.7% (inactive) | 70.2 | 84 AU (inactive) | – | – | – | – | – | – | – | – | – | – |
| COc1ccc2c3c1O[C@H]1[C@@H](O)C=CC4[C@@H](C2)N(C)CC[C@@]341 (stereo not given in full) | – | – | – | -19 | 1.17 | 2.82 | 0.92 | 61.9 | -22 | 2 | 1.22 | – | – |
| CCCCCc1cc(O)c2c(c1)OC(C)(C)C1CCC(C)=CC21 (stereo not given) | – | – | – | 5.35 | -0.54 | -0.11 | 2.94 | 34.7 | -3.83 | – | 0.291 | 0.893 | – |
| C[N+]12CC[C@@]34c5ccccc5N5C(=O)CC6OCC=C(C1)[C@H](CC32)[C@@H]6C54 (stereo not given in full) | – | – | 140 AU (inactive) | – | – | – | – | – | – | – | – | – | – |
| CNC(C)Cc1ccccc1 (stereo not given) | – | – | – | 4.94 | 1.26 | 3.06 | 0.97 | -0.68 | 6.37 | 2 | 1.49 | – | – |
| COC12CC[C@@]3(C[C@@H]1C(C)(O)C(C)(C)C)[C@H]1Cc4ccc(O)c5c4[C@@]3(CCN1CC1CC1)[C@H]2O5 (stereo not given in full) | – | – | – | 26.4 | 1.52 | 5.39 | 1.25 | -0.68 | -3.06 | – | 1.02 | 1.01 | – |
| CCCCCc1cc(O)c2c(c1)OC(C)(C)C1CC=C(C)CC21 (stereo not given) | – | – | – | 13.2 | -0.66 | -4.34 | 1.71 | 42.9 | -49.9 | – | 0.105 | 0.999 | – |
| COC(=O)C1C(OC(=O)c2ccccc2)CC2CCC1N2C (stereo not given) | – | – | – | -2.13 | 1.1 | -9 | 0.85 | 32 | -26.1 | 2 | 1.26 | – | – |
| O=C1CN=C(c2ccccc2)c2cc(Cl)ccc2N1 | – | – | – | 6.42 | 1.16 | 2.8 | 0.98 | 2.04 | -20.9 | 2 | 1.12 | – | 38% (active) |
| CN1C2CCC1C(C(=O)O)C(OC(=O)c1ccccc1)C2 (stereo not given) | – | – | – | -11.5 | 0.85 | -9.16 | 1.03 | 41.5 | -21 | 2 | 1.17 | – | – |
| CC(N)Cc1ccc2c(c1)OCO2 (stereo not given) | – | – | – | -14.9 | 1.01 | -3.14 | 1 | 21.1 | -7.15 | 2 | 1.15 | – | – |
| CCC1(CCC(C)C)C(=O)NC(=O)NC1=O | – | – | – | 6.77 | 1.7 | 0.92 | 0.96 | 40.1 | -7.2 | 2 | 1.35 | – | – |
